Reference: PubChem BioAssay (Tox21)
Results filed as inconclusive are left out. The source made the active and inactive calls. Calls follow the shape of the dose curve; as a rule, active = well fitted activation curve with a large enough effect in the repeat runs; inconclusive = weak or mixed curves; inactive = flat fitted curve, though single readings scatter.

test: A CellTox Green Cytotoxicity Assay to monitor cytotoxicity in HEK293 cells - 16 hour (AID 1224888); details: CellTox Green fluorescence; series mostly up to 76.8 µM; activity change: at the top concentration; also: nearly all actives have a fitted effect of over 35% in size
Summary of the method: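 Nonlytic real-time cytotoxicity: HEK293 + CellTox Green reagent plated, 5 h preincubation, pintool compound addition (23 nL in DMSO), 37 C for 40 h, fluorescence measured at successive time points.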
% is scaled to controls: 0 for no effect and ±100 for the full control effect; potency is read from the fitted curve at half-maximal effect.

Question: For `O=C(O)c1ccccc1S`, which “activity change” value is on record?
Answer: -20.5% [at 35.3 µM, active compounds read high] (inactive)

Question: Which “activity change” value does the source give for `NC(=O)CCCCC1CCSS1` (stereo not given) here?
Answer: -10.8% [at 35.3 µM, active compounds read high] (inactive)

Question: For `CCN(CC)C(=O)c1ccc(O)c(OC)c1`, which “activity change” value is on record?
Answer: -11% [at 35.3 µM, active compounds read high] (inactive)

Question: For `CC(C)COC(=O)c1ccccc1O`, which “activity change” value is on record?
Answer: -7.64% (inactive)

Question: For `C1C2OC2C2C1C1CC2C2OC12` (stereo not given), which “activity change” value is on record?
Answer: 0.753% (inactive)

Question: Which “activity change” value does the source give for `CC12CCC(CC1=O)C2(C)C` (stereo not given) here?
Answer: 17.5% (inactive)

Question: With `CCCc1ccccc1O` as the molecule, how does the “activity change” value read?
Answer: -2.78% (inactive)

Question: Which “activity change” value does the source give for `Nc1ncnc2c1ncn2Cc1c(F)cccc1Cl` here?
Answer: -9.54% [at 35.3 µM, active compounds read high] (inactive)

Question: Which “activity change” value does the source give for `Fc1ccccc1-c1ccccc1` here?
Answer: 25.2% (inactive)

Question: For `CN(C)C(=O)C(CCN1CCC(O)(c2ccc(Cl)cc2)CC1)(c1ccccc1)c1ccccc1`, which “activity change” value is on record?
Answer: 21.2% [at 35.3 µM, active compounds read high] (inactive)

Question: With `CN1[C@@H]2CC[C@H]1CC(NC(=O)n1c(=O)[nH]c3ccccc31)C2` (stereo not given in full) as the molecule, how does the “activity change” value read?
Answer: -5.03% [at 35.3 µM, active compounds read high] (inactive)

Question: With `COC(=O)[C@H]1[C@H]2C[C@@H]3c4[nH]c5cc(OC)ccc5c4CCN3C[C@H]2C[C@@H](OC(=O)COc2ccc(OC)cc2)[C@@H]1OC` as the molecule, how does the “activity change” value read?
Answer: 18.2% [at 35.3 µM, active compounds read high] (inactive)

Question: For `C=C(C)[C@@H]1CCC2=CC(=O)C[C@@H](C)[C@]2(C)C1`, which “activity change” value is on record?
Answer: 2.96% (inactive)

Question: With `Cc1nc(-c2ccc(OCC(C)C)c(C#N)c2)sc1C(=O)O` as the molecule, how does the “activity change” value read?
Answer: 2.27% [at 35.3 µM, active compounds read high] (inactive)

Question: For `[O-][N+](=Nc1ccccc1)c1ccccc1`, which “activity change” value is on record?
Answer: 26.1% (inactive)

Question: Which “activity change” value does the source give for `c1ccc(CCCc2ccccn2)cc1` here?
Answer: 17.4% (inactive)

Question: Which “activity change” value does the source give for `Cc1ccccc1C(=O)O` here?
Answer: 8.45% (inactive)

Question: Which “activity change” value does the source give for `CCCCCCCCCCCCCCCCCCOCC(O)CO` (stereo not given) here?
Answer: -11.9% [at 35.3 µM, active compounds read high] (inactive)

Question: With `C=C(C)C(=O)NCCC[N+](C)(C)C` as the molecule, how does the “activity change” value read?
Answer: -1.39% (inactive)

Question: Which “activity change” value does the source give for `CCCCc1ccc2cccc(S(=O)(=O)O)c2c1` here?
Answer: -10.2% (inactive)

Question: Which Potency does the source give for `NC(=O)c1ncn([C@@H]2O[C@H](CO)[C@@H](O)[C@H]2O)c1O` here?
Answer: 19 µM (active)

Question: For `C[C@H]1O[C@@H](n2cc(F)c(=O)[nH]c2=O)[C@H](O)[C@@H]1O`, which “activity change” value is on record?
Answer: 3.46% [at 35.3 µM, active compounds read high] (inactive)

Question: With `CCCCOCC(C)OCC(C)O` (stereo not given) as the molecule, how does the “activity change” value read?
Answer: 18.4% (inactive)

Question: Which “activity change” value does the source give for `CC(C)c1cccc(C(C)C)c1N` here?
Answer: 19.7% (inactive)

Question: With `NC(N)=NS(=O)(=O)c1ccc(N)cc1` as the molecule, how does the “activity change” value read?
Answer: -10% [at 35.3 µM, active compounds read high] (inactive)

Question: Which “activity change” value does the source give for `CC(C)(C)CC(C)(C)N` here?
Answer: -0.717% (inactive)

Question: With `CC/C=C\CCCCO` as the molecule, how does the “activity change” value read?
Answer: 1.75% (inactive)

Question: Which “activity change” value does the source give for `CCO[Si](C)(OCC)OCC` here?
Answer: 2.52% (inactive)

Question: For `COc1cc(CCC(C)=O)ccc1O`, which “activity change” value is on record?
Answer: -3.05% (inactive)

Question: For `CC1(C)SC(C)(C)SC(C)(C)S1`, which “activity change” value is on record?
Answer: 18.8% (inactive)

Question: For `Nc1nc(F)nc2c1ncn2[C@@H]1O[C@H](CO)[C@@H](O)[C@@H]1O`, which “activity change” value is on record?
Answer: -1.02% [at 35.3 µM, active compounds read high] (inactive)

Question: For `CC1=CC(C)C(C=O)C(C)C1` (stereo not given), which “activity change” value is on record?
Answer: -0.386% (inactive)

Question: For `O=C(O)Cc1cc(I)c(Oc2cc(I)c(O)c(I)c2)c(I)c1`, which “activity change” value is on record?
Answer: -6.14% [at 35.3 µM, active compounds read high] (inactive)

Question: Which “activity change” value does the source give for `CC1CCN(CCCC(=O)c2ccc(F)cc2)CC1` here?
Answer: 0.708% [at 35.3 µM, active compounds read high] (inactive)

Question: For `COc1cccc(Br)c1`, which “activity change” value is on record?
Answer: 15.2% (inactive)
